The list is not random: actives were taken first. Their share in the collection is about 17%.
TGFb inhibitor: blocks TGF-b signaling; HepG2 CAGA-GFP TGF-b/SMAD3 reporter, GFP fluorescence, 18 h; TGF-beta stimulated, 500 pg/mL final; Potency, µM (titrated, usually from 46.1 µM), for inactives: top-dose activity, negative = inhibition, usual class: inhibitors; hit rate 1.2% among 410,000; note: % is set by controls: 0 for no effect and ±100 for the full control effect; nearly all actives have a fitted effect of over 65% in size
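Cell-based qHTS in HEPG2 carrying a CAGA-GFP Smad reporter; compounds added before 500 pg/mL final TGF-beta, 18 h incubation at 37 degrees C, GFP fluorescence quantified per cell by imaging cytometry.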
DT40 TDP1 CPT: growth inhibition of DT40 Tdp1-/-;hTDP1 cells with camptothecin (screen for TDP1 inhibitors). chicken DT40 Tdp1-/-;hTDP1 cells + 20 nM CPT, ATP luminescence, 48 h. Potency, µM (doses to about 46.2 µM), without a hit: at the top dose activity change, negative = growth inhibition, actives largely listed as inhibitors. hit rate 12% among 420,000; note: % is set by controls: 0 for no effect and ±100 for the full control effect; nearly all actives have a fitted effect of over 55% in size
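Chicken DT40 Tdp1-/- cells complemented with human TDP1, 400 cells/well, exposed to compounds plus 20 nM camptothecin for at least 48 h at 37 C; viability read as ATP content by CellTiter-Glo luminescence.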
TDP1 cell noCPT: qHTS for Inhibitors of human tyrosyl-DNA phosphodiesterase 1 (TDP1): qHTS in cells in absence of CPT | Potency, µM (top dose mostly 46.2 µM), without a hit: at the highest dose activity change, negative = growth inhibition, usual class: inhibitors | DT40 Tdp1-/- hTDP1 cells, no CPT, ATP luminescence, 48 h | AID 686978, 2013 | hit rate 15% among 420,000; note: % is set by controls: 0 for no effect and ±100 for the full control effect; nearly all actives have a fitted effect of over 55% in size
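Seeded 400 DT40-hTDP1 cells/well (vehicle DMSO, no 20 nM CPT); pinned compounds; ≥48 hr at 37 °C; CellTiter-Glo luminescence as viability measure.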
HT1080-NT tox: kills 2HG-producing HT-1080-NT fibrosarcoma cells | Potency, µM (titrated, usually from 46.1 µM), without a hit: top-dose activity, negative = less viability, hits mostly cytotoxic | hit rate 1.6% among 360,000 | AID 686970 | HT-1080-NT fibrosarcoma viability, CellTiter-Glo ATP luminescence, 48 h;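 note: NT is the 2HG producing partner of a matched IDH1 knockdown line; 0% = DMSO-treated cells and -100% = media-only wells without cells; nearly all actives have a fitted effect of over 55% in size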
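750 cells/well, RPMI + 5% FBS; 2 h settle, compound pin-transfer, 48 h at 37 degrees C. CellTiter-Glo 10 min RT, luminescence. Normalized to DMSO and media-only wells.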
HT1080 IDH1KD tx: toxicity to HT-1080 IDH1 knockdown cells (counter line). HT-1080 IDH1 knockdown viability, ATP luminescence, 48 h. Potency, µM (titrated, usually from 46.1 µM), for the others: top-dose activity, negative = toxicity, most hits filed as cytotoxic. hit rate 2% among 360,000;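 note: 0% = DMSO wells and -100% = cell-free medium wells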
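Cytotoxicity counter-line: IDH1KD HT-1080, 48 h, CellTiter-Glo. Curves classed by r2, magnitude and activity.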
HepG2 viability: kills HepG2 cells in TGF-b inhibitor counter-screen. Potency, µM (titrated, usually from 46.1 µM), for the others: top-dose activity change, negative = cytotoxicity, hits mostly cytotoxic. HepG2 CAGA-GFP viability, ATP luminescence, 18 h. hit rate 0.76% among 410,000
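HepG2 CAGA-GFP cells (1000/well, DMEM with 1% FBS) received compound, then TGF-beta at 500 pg/mL final, and were incubated 18 hours at 37 degrees C. Viability was read by CellTiter-Glo luminescence. Media-only wells were set as complete cell-killing and DMSO as no toxicity.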
Starred values were filed as active, the others as inactive; [ ] = remark or other dose. Calls come from the whole dose curve; as a rule, active = well fitted curve in the direction sought with a large enough effect; inconclusive = small, poorly fitted or top-dose-only effect, or another doubt; inactive = no such curve, though single readings can be large; an effect the other way counts as inactive or inconclusive. Potency is the fitted concentration of half-maximal effect.

What do the screens show for `C=C1C(=O)OC2C1CCC(C)C1C=CC(=O)C12C` (stereo not drawn)?
TGFb inhibitor: inconclusive; DT40 TDP1 CPT: 3.3µM*; TDP1 cell noCPT: 2.9µM*; HT1080-NT tox: inconclusive; HT1080 IDH1KD tx: 21µM*; HepG2 viability: -1%

How did CC(=C(CCOC(=O)C(C)C)SSC(CCOC(=O)C(C)C)=C(C)N(C=O)Cc1cnc(C)nc1N)N(C=O)Cc1cnc(C)nc1N do in these assays?
DT40 TDP1 CPT: -20%; TDP1 cell noCPT: -20%

What do the screens show for `O=C(CN1CCCCCC1)Nc1nc2ccccc2s1`?
TGFb inhibitor: 7%; DT40 TDP1 CPT: 16%; TDP1 cell noCPT: -1%; HT1080-NT tox: 16%; HT1080 IDH1KD tx: 11%; HepG2 viability: -2%

How did CCOc1ccc(S(=O)(=O)N2CN3CCN(C3)C2)cc1 do in these assays?
TGFb inhibitor: -1%; DT40 TDP1 CPT: inconclusive; TDP1 cell noCPT: inconclusive; HT1080-NT tox: 10%; HT1080 IDH1KD tx: 10%; HepG2 viability: 10%

How did Cc1ccc(NC(=O)CCS(=O)(=O)c2ccc3c(c2)oc(=O)n3C)c(Br)c1 do in these assays?
TGFb inhibitor: -10%; DT40 TDP1 CPT: inconclusive; TDP1 cell noCPT: -7%; HepG2 viability: 8%

Results for Oc1ccc(/C=N/N(Cc2ccccc2)c2ccccc2)c(O)c1O ?
TGFb inhibitor: -23%; DT40 TDP1 CPT: 26µM*; TDP1 cell noCPT: 18µM*; HT1080-NT tox: -26%; HT1080 IDH1KD tx: -27%; HepG2 viability: -1%

What do the screens show for `Cc1ccc(Cn2nnnc2CN2CCC(NC(=O)c3ccc(Br)cc3)CC2)cc1`?
TGFb inhibitor: 0%; DT40 TDP1 CPT: inconclusive; TDP1 cell noCPT: 18µM*; HT1080-NT tox: -3%; HT1080 IDH1KD tx: 0%[9.24 µM]; HepG2 viability: -3%

Results for CCN(C(=O)CSc1ncc2c(n1)-c1cc(Cl)ccc1N(Cc1ccccc1)S2(=O)=O)c1cccc(C)c1 ?
TGFb inhibitor: -7%; DT40 TDP1 CPT: inconclusive; TDP1 cell noCPT: 16µM*; HepG2 viability: -17%

Results for Cc1cccc(NC(=O)COc2cccc3c2CCN(C)C3=O)c1C ?
TGFb inhibitor: 62%; DT40 TDP1 CPT: inconclusive; TDP1 cell noCPT: inconclusive; HT1080-NT tox: 4%; HT1080 IDH1KD tx: -10%; HepG2 viability: -4%

Results for COCCNC(=O)C1(C)CCCN(C(=O)c2c(F)ccc(C)c2F)C1 (stereo not drawn) ?
TGFb inhibitor: -2%; DT40 TDP1 CPT: -7%; TDP1 cell noCPT: 0%; HT1080-NT tox: 4%; HT1080 IDH1KD tx: 12%; HepG2 viability: 1%

How did Cc1ccc2nc(-c3cccc(SC4CCCCC4)c3)c(NCc3ccccc3)n2c1 do in these assays?
TGFb inhibitor: inconclusive; DT40 TDP1 CPT: 26µM*; TDP1 cell noCPT: 18µM*; HT1080-NT tox: inconclusive; HT1080 IDH1KD tx: -22%; HepG2 viability: -34%

What do the screens show for `COc1cc2cnc(-c3ccccc3)c(C(=O)c3ccc(OCc4ccccc4)cc3)c2cc1OC`?
TGFb inhibitor: inconclusive; DT40 TDP1 CPT: inconclusive; TDP1 cell noCPT: inconclusive; HT1080-NT tox: 1%; HT1080 IDH1KD tx: -3%; HepG2 viability: -18%

Results for COc1ccccc1C(=O)N1c2ncnn2C2(CCCCC2)[C@@H]2CCCC[C@@H]21 ?
TGFb inhibitor: 15%; DT40 TDP1 CPT: -12%; TDP1 cell noCPT: -18%; HepG2 viability: -10%

How did CC(C)NC(=O)CCCc1cn(C)c2ccccc12 do in these assays?
TGFb inhibitor: 3%; DT40 TDP1 CPT: -15%; TDP1 cell noCPT: -5%; HT1080-NT tox: 5%; HT1080 IDH1KD tx: 13%; HepG2 viability: 0%

How did COc1ccccc1/C=C/C(=O)OCC(=O)c1c(N)n(C)c(=O)n(C)c1=O do in these assays?
TGFb inhibitor: -2%; DT40 TDP1 CPT: 5%; TDP1 cell noCPT: -15%; HT1080-NT tox: 0%; HT1080 IDH1KD tx: -2%; HepG2 viability: -8%

How did CC(C)c1ccc(S(=O)(=O)c2nnn3c2nc(N2CCCC2)c2sccc23)cc1 do in these assays?
TGFb inhibitor: 13%; DT40 TDP1 CPT: 24%; TDP1 cell noCPT: 10%; HepG2 viability: 14%

How did CSc1ncc(C(=O)N2CCN(c3ccc(Cl)cc3)CC2)c(C)n1 do in these assays?
TGFb inhibitor: inconclusive; DT40 TDP1 CPT: inconclusive; TDP1 cell noCPT: inconclusive; HepG2 viability: -3%

Results for Cc1cc(NC(=O)c2cc(-c3ccccn3)nc3ccccc23)no1 ?
TGFb inhibitor: -17%; DT40 TDP1 CPT: -7%; TDP1 cell noCPT: -21%; HT1080-NT tox: -4%; HT1080 IDH1KD tx: -1%[9.24 µM]; HepG2 viability: 3%

How did COc1ccc(-c2oc(NC(=O)CSc3ncn[nH]3)c(C#N)c2-c2ccc(OC)cc2)cc1 do in these assays?
TGFb inhibitor: inconclusive; DT40 TDP1 CPT: 13µM*; TDP1 cell noCPT: inconclusive; HT1080-NT tox: inconclusive; HT1080 IDH1KD tx: inconclusive; HepG2 viability: -97%

Results for Cc1ccc(-n2ncc3c2CCCC3NC(=O)c2ccccc2N2CCOCC2)cc1C (stereo not drawn) ?
TGFb inhibitor: -25%; DT40 TDP1 CPT: 16µM*; TDP1 cell noCPT: inconclusive; HT1080-NT tox: -7%; HT1080 IDH1KD tx: 2%; HepG2 viability: 15%

Results for O=C(C1CCN(S(=O)(=O)c2cccc3nonc23)CC1)N1CCCCC1 ?
TGFb inhibitor: -10%; DT40 TDP1 CPT: -1%; TDP1 cell noCPT: -9%; HT1080-NT tox: -1%; HT1080 IDH1KD tx: 2%; HepG2 viability: -2%

What do the screens show for `CN(C)c1ccc(C=Nc2cnc3ccccc3c2)cc1`?
TGFb inhibitor: 6%; DT40 TDP1 CPT: inconclusive; TDP1 cell noCPT: inconclusive; HepG2 viability: -6%

Results for CN1CCC(=C2c3ccccc3Sc3ccccc32)CC1 ?
TGFb inhibitor: 10%; DT40 TDP1 CPT: 7.3µM*; TDP1 cell noCPT: 18µM*; HT1080-NT tox: inconclusive; HT1080 IDH1KD tx: inconclusive; HepG2 viability: -29%

How did O=S1(=O)C=C(Sc2nc3ccccc3s2)c2ccccc21 do in these assays?
TGFb inhibitor: 2.8µM*; DT40 TDP1 CPT: 0.82µM*; TDP1 cell noCPT: 0.65µM*; HT1080-NT tox: 2.3µM*; HT1080 IDH1KD tx: 2.6µM*; HepG2 viability: 11µM*

Results for Cc1ccc(OCCn2c(=S)[nH]c3ccccc32)c(C(C)C)c1 ?
TGFb inhibitor: 16µM*; DT40 TDP1 CPT: 26µM*; TDP1 cell noCPT: inconclusive; HT1080-NT tox: -27%; HT1080 IDH1KD tx: inconclusive; HepG2 viability: -116%
